Rows were chosen to be rich in hits. Some 4.1% of all compounds tested hit in one or more screens of this group.
DAX1 inh-1 – DAX1 (NR0B1) inhibitors, primary screen, cell-based, HEK293, Gal4-DAX1, luciferase luminescence | Nuclear receptor subfamily 0 group B member 1 (Homo sapiens), P51843 | HEK293 Gal4-DAX1 luciferase reporter | inhibition, % at 6.75 µM | hit rate 0.99% among 340,000;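 active = inhibition above the mean over all tested compounds plus 3 SD, cut at about 4.2% in these data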;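 note: 0% = DAX1-transfected cells with DMSO and 100% = empty-vector control cells with DMSO; inhibition shows as a rise in luminescence from relieved DAX1 repression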
Target sequence (P51843 207-470 limits assumed): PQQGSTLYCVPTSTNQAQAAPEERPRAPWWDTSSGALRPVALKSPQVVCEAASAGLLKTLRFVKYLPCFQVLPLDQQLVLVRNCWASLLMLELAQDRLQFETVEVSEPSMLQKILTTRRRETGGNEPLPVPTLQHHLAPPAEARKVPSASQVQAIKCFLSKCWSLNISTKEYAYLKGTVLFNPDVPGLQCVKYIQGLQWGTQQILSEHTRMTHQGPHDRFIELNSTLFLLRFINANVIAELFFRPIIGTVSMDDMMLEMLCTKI
DAX1 inh-2 – DAX1 (NR0B1) inhibitors on StAR promoter, primary screen, cell-based, luminescence, SF-1 (NR5A1), full-length DAX-1; AID 652010, 2013; hit rate 1.1% among 370,000; HEK293T StAR-luciferase reporter, SF-1/DAX-1 repression relief; inhibition, % at 6.8 µM;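 active = inhibition above the mean over all tested compounds plus 3 SD, cut at about 3.6% in these data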;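 note: 0% = DAX-1 cells with DMSO and 100% = cells lacking DAX-1 with DMSO; higher inhibition means more luminescence from relief of DAX-1 repression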
ssDAF12 agonist – S. stercoralis DAF-12 nuclear receptor activators, primary screen, cell-based, luminescence, HEK293, GRIP1 co-expression, lit1-tk-luc | AID 652126, 2013 | HEK293 ssDAF-12/GRIP1 lit1-tk-luc reporter; % of 3 µM dafachronic acid response | activation, % at 6.8 µM | hit rate 1% among 370,000;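 active = activation above the mean over all tested compounds plus 3 SD, cut at about 0.9% in these data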;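 note: 0% = DMSO-only wells and 100% = 3 µM delta7-dafachronic acid wells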
hgDAF-12 ag – H. glycines DAF-12 receptor agonists, primary screen, cell-based, luminescence, HEK293, GAL4 fusion, UAS-luciferase; HEK293 GAL4-hgDAF12 UAS-luciferase reporter, agonist luminescence; normalized to butyrate control; Nuclear hormone receptor DAF-12 (Heterodera glycines), GAL4 fusion; activation, % at 6.8 µM; hit rate 1.8% among 370,000;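 active = activation above a cutoff set at the mean of all screened compounds plus 3 SD, cut at about 10% in these data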;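 note: 0% = DMSO wells and 100% = sodium butyrate wells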
hcDAF-12 act – H. contortus DAF-12 nuclear receptor activators, primary screen, cell-based, luminescence, HEK293, lit1-tk-luc reporter | HEK293 hcDAF-12 lit1-tk-luc reporter; 0% DMSO, 100% Δ7-dafachronic acid | activation, % at 6.8 µM | hit rate 1.4% among 370,000;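 active = activation above the mean of all tested compounds plus 3 SD, cut at about 5.5% in these data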;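 note: 100% = response to 3 µM Δ7-dafachronic acid high control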
Numbers without * were called inactive; · = not tested or not shown.

SMILES	DAX1 inh-1	DAX1 inh-2	ssDAF12 agonist	hgDAF-12 ag	hcDAF-12 act
O=C(CCSCc1ccc(Cl)cc1)NCCC1=CCCCC1	-1	0	-1	0	2
COC(=O)c1ccc2nc(C3CCCCC3)c(Cc3ccc(C)cc3)n2c1	·	1	1.0*	5	3
CCOC(=O)[C@@]12CCCC3=C1N(CCC3)C(=O)[C@H]2CC(=O)NCCc1ccccc1OC	·	0	-1	-3	-2
O=C(NC(=S)Nc1ccccc1N1CCCC1)c1cccs1	1	0	0	4	5.7*
O=C(Nc1ccn(CCCNCC(c2ccccc2)c2ccccc2)c(=O)n1)OCc1ccccc1	4.4*	0	-2	1	2
Oc1ccc(/C=C/c2ccc3ccccc3n2)cc1	-7	0	-2	0	1
CCCCSc1nsc(NC(C)=O)n1	2	2	-1	9	4
O=C(CCCC(=O)c1ccc(F)cc1)c1ccc(F)cc1	4.8*	2	1	8	2
COc1cc(/C=C2/SC(=S)N(Cc3ccccc3)C2=O)ccc1OCC(=O)O	1	1	-1	1	-1
CCOC(=O)c1cccc(NC(=O)c2ccc(N(C)C)cc2)c1	-3	2	-1	11*	1
O=C(CSc1ccc2nc(-c3ccccc3)cn2n1)NCC1CCCO1 (centres undefined)	0	1	0	4	1
COc1cc(SC)ccc1C(=O)OCC(=O)NCC(C)C	4.3*	1	-1	1	0
Cc1ccc(NC(=O)CNC(=O)Cc2cccc3ccccc23)nc1	0	0	-1	2	3
Nc1nc(N)c(N=O)c(OCC2CCCCC2)n1	2	3	0	12*	0
c1ccc(-c2csc3ncn4nnnc4c23)cc1	0	1	1.0*	1	-1
Cc1cc(C)cc(NC(=O)c2sc3nc4n(c(=O)c3c2C)CCC4)c1	1	-1	-1	0	-1
CCOC(=O)CC(=O)CSc1nc2c(cc1C#N)CCCCC2	1	3	1	11*	5
CCC(=O)N1CCC1(C)C(=O)Nc1cc(-c2ccccc2)nn1C (centres undefined)	·	3	-1	11*	-1
Cc1nc2sc3c(c2c(=O)o1)CCCC3	0	0	1.0*	-1	5
COc1cc(/C=C/CO)ccc1O[C@@H]1O[C@H](CO)[C@@H](O)[C@H](O)[C@H]1O	4.7*	1	-1	-2	1
COc1ccc2nc(NC(C)=O)sc2c1	0	1	0	12*	2
COc1ccccc1N1CCN(/N=C/c2ccc([N+](=O)[O-])cc2)CC1	3	0	-1	4	0
Cc1ccc(-n2c(SCC(=O)C(C)(C)C)nnc2-c2cccc(C)c2)cc1	·	-2	-2	0	-3
COC(=O)C(C)N1C(=O)S/C(=C/c2cc(C)n(C(C)C)c2C)C1=O (centres undefined)	0	2	-1	12*	2
NC(=O)c1ncn([C@@H]2O[C@H](C(=O)N3CCCN(Cc4ccccc4F)CC3)[C@@H](O)[C@H]2O)n1	·	0	-1	-1	0
SMILES	DAX1 inh-1	DAX1 inh-2	ssDAF12 agonist	hgDAF-12 ag	hcDAF-12 act
CCOC(=O)c1ccc(NC(=O)c2ccccc2)cc1	1	2	-1	11*	4
O=C(O)c1ccc(NC(=S)NC(=O)c2ccc3ccccc3c2)cc1	0	2	-1	3	1
Cc1cc(OCC(=O)N2CCCCCC2)ccc1[N+](=O)[O-]	2	2	1	12*	0
Cc1cc(SCc2ccc(Cl)cc2Cl)nc(=O)[nH]1	0	-1	-1	0	-1
CC1CC(C)CN(CCCNS(=O)(=O)c2cc3c(cc2Br)CCN3C(=O)C2CC2)C1 (centres undefined)	·	1	-1	2	-2
O=C(/C=C/c1ccc2c(c1)OCCO2)c1ccccc1	·	1	-1	11*	4
C[C@H](O)[C@@H]1CN2CCc3c([nH]c4cccc(-c5ccccc5)c34)[C@@H]2C[C@@H]1N(C)C(=O)C1CCCCC1	·	-1	-1	1	-3
O=C(CN1CCOCC1)Nc1ccc([N+](=O)[O-])cc1Br	2	-1	1.3*	0	1
Cc1cc(C)n(CCN(C)C(=O)CCc2nnc(CCC3CCCCC3)o2)n1	3	2	1.2*	12*	2
C/C=C/C=C/C(=O)N1C[C@H](C)N(C)C[C@H]1C	·	0	0	2	-1
CCN=C1NC(CCc2ccccc2)C(C(=O)OC)=C(C)N1Cc1ccc(C(F)(F)F)cc1 (centres undefined)	·	0	-1	0	0
C#CCNC(=O)C[C@@H]1C(=O)N(CCc2ccc(Cl)cc2)/C2=C/CCCCC[C@@]21C(=O)OCC	·	-1	-1	1	-2
N#Cc1cccn1-c1nccc(-c2cccs2)n1	1	0	1.7*	8	3
COc1cccc(CNC(=O)[C@H]2CCCN2C(=O)[C@H]2CCCN2C(=O)c2ccc(F)cc2F)c1	·	-1	-1	0	-1
O=C(NNS(=O)(=O)c1ccccc1[N+](=O)[O-])c1cccc(Br)c1	2	0	-1	1	0
O=C1CCC(=O)c2oc3ccccc3c2N1	-1	0	-1	1	-1
Cn1c(/C(C#N)=C(\O)c2cccc(F)c2)nc2ccccc21	1	0	1.4*	3	4
CCN1CCN(c2nc(-c3cccnc3)nc3ccccc23)CC1	0	1	-1	5	5.7*
O=C(OC12CCCN(C1)/C(=C/c1cccnc1)C2)c1ccco1 (centres undefined)	·	-1	-1	-4	-1
CSc1nnc(N2C(=O)C(O)=C(C(=O)c3ccc(C)o3)C2c2ccc(C)cc2)s1 (centres undefined)	2	2	0	11*	5
